Each structure is given as a SMILES string. Results filed as inconclusive are left out. Calls of active or inactive are those of the source. Unless noted, the call rests on the fitted dose curve; in most records, active means well fitted curve in the direction sought with a large enough effect; inconclusive means small, poorly fitted or top-dose-only effect, or another doubt; inactive means no such curve, though single readings can be large; an effect the other way counts as inactive or inconclusive.

Assay [1] is described as follows: qHTS Assay for Lipid Storage Modulators (AID 1519; calls by dose curve; on activity change, negative = inhibition: on the % scale 0 is the no-effect control and ±100 the full control effect). The settings on record: Drosophila S3 cells, BODIPY lipid droplet/cell ratio, laser cytometry, cells loaded with oleic acid; for activity change, negative = inhibition: at 57.5 µM (top of the series). Put shortly: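 Cells seeded at 5,000 per well were treated with compounds over a concentration series and loaded with oleic acid (400 uM, as added). Lipid droplet fluorescence (488 nm excitation, 500-530 nm channel) was read by laser-scanning cytometry and normalized to 20 uM Triacsin C.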
(qHTS replaces the single test concentration by a dilution series.)

The target of assay [2] is ATP-dependent 6-phosphofructokinase (Trypanosoma brucei brucei) (UniProt O15648). In words: qHTS Assay to Find Inhibitors of T. brucei phosphofructokinase: hit validation (AID 492961). Further: on the % scale 0 is the no-effect control and ±100 the full control effect. To be noted: T. brucei PFK, ADP-Glo luminescence; series mostly up to 24.3 µM. The gist of the method: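 Luminescence from ADP-Glo reports ADP generated as T. brucei PFK (1.25 nM) phosphorylates 0.5 mM fructose-6-phosphate using 0.1 mM ATP. Reactions ran 45 min at room temperature, pH 8.0.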
Sequence of ATP-dependent 6-phosphofructokinase (Trypanosoma brucei brucei) (O15648 whole entry, looked up): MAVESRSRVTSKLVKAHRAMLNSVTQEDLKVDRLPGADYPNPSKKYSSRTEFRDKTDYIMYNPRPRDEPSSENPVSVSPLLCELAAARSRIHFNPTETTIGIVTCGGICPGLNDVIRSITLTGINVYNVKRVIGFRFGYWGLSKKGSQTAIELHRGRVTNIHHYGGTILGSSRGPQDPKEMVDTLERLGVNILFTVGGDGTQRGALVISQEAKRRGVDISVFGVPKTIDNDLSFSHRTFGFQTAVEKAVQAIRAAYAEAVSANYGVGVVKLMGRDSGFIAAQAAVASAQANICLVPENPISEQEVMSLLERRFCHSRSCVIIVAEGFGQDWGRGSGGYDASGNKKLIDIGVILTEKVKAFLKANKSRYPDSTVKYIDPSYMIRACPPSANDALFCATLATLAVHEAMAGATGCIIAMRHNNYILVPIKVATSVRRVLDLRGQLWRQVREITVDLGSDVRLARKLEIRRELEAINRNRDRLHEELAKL

Assay [3] can be described thus: qHTS profiling for inhibitors of Plasmodium falciparum proliferation (AID 504749). Further: potency means the concentration at half of the fitted maximal effect.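 On activity, negative = inhibition: 0% = DMSO vehicle and full inhibition = artemisinin control.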 On all read-outs here: nearly all actives have a fitted effect of over 60% in size. To be noted: P. falciparum in erythrocytes, SYBR Green DNA, 72 h; for activity, negative = inhibition: at 28.7 µM (top of the series). Put shortly:
(§1)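 Readout was DNA-dye fluorescence from lysed cultures, ex 485/em 535 nm. Parasitized red cells had grown 72 h with compound; data scaled between 0.29 uM artemisinin and DMSO wells and corrected using vehicle-only plates.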

A further assay relates to 3D7. Described as above. To be noted: P. falciparum in erythrocytes, SYBR Green DNA, 72 h; series mostly up to 12.8 µM. The gist of the method:
as §1

A further assay has as its system C2A. The description is as above. To be noted: P. falciparum in erythrocytes, SYBR Green DNA, 72 h; series mostly up to 12.8 µM. Put shortly:
as §1

For another assay, the system named is CP201. The description is as above. To be noted: P. falciparum in erythrocytes, SYBR Green DNA, 72 h; series mostly up to 12.8 µM. Put shortly:
as §1

A further assay has as its system CP211. The description is as above. To be noted: P. falciparum in erythrocytes, SYBR Green DNA, 72 h; series mostly up to 12.8 µM. The gist of the method:
as §1

A further assay concerns CP237. Described as above. To be noted: P. falciparum in erythrocytes, SYBR Green DNA, 72 h; series mostly up to 12.8 µM. Put shortly: as §1
The subject of another assay is CP252. The description is as above. To be noted: P. falciparum in erythrocytes, SYBR Green DNA, 72 h; series mostly up to 12.8 µM. Put shortly: as §1
Another assay has as its system CP262. The assay is described as above. The settings on record: P. falciparum in erythrocytes, SYBR Green DNA, 72 h; series mostly up to 12.8 µM. Put shortly: as §1
The next assay concerns CP268. The description is as above. The settings on record: P. falciparum in erythrocytes, SYBR Green DNA, 72 h; series mostly up to 12.8 µM. Put shortly:
as §1

A further assay deals with CP305. The assay is described as above. To be noted: P. falciparum in erythrocytes, SYBR Green DNA, 72 h; series mostly up to 12.8 µM. The gist of the method: as §1
The test system of a further assay is CP315. The assay is described as above. The settings on record: P. falciparum in erythrocytes, SYBR Green DNA, 72 h; series mostly up to 12.8 µM. Put shortly: as §1
A further assay has as its system CP329. The description is as above. The settings on record: P. falciparum in erythrocytes, SYBR Green DNA, 72 h; series mostly up to 12.8 µM. The gist of the method:
as §1

The test system of a further assay is HB3. The description is as above. To be noted: P. falciparum in erythrocytes, SYBR Green DNA, 72 h; series mostly up to 12.8 µM. Put shortly:
as §1

The test system of another assay is PAD. The description is as above. The settings on record: P. falciparum in erythrocytes, SYBR Green DNA, 72 h; series mostly up to 12.8 µM. Put shortly: as §1
In the next assay the test system is PC49. The assay is described as above. To be noted: P. falciparum in erythrocytes, SYBR Green DNA, 72 h; series mostly up to 12.8 µM. Put shortly: as §1
Assay [4] concerns the target Ubiquitin carboxyl-terminal hydrolase 1 (Homo sapiens) (UniProt O94782). In words: Inhibitors of USP1/UAF1: Pilot qHTS (AID 504865).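 Further: rhodamine fluorescence freed from ubiquitin-rhodamine substrate followed over time; top concentration of the series differs between compounds; on the % scale 0 is the no-effect control and ±100 the full control effect; nearly all actives have a fitted effect of over 35% in size.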 To be noted: purified USP1/UAF1, Ub-rhodamine cleavage fluorescence; series mostly up to 114 µM. Put shortly: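 In 50mM HEPES pH 7.8 containing 0.5mM EDTA, 1mM TCEP, 0.1 mg/ml BSA and 0.01% Tween-20, 1nM USP1/UAF1 is exposed to compound for 15 min, then Ub-Rho (150nM final) is added and fluorescence is read over time.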

Assay [5] addresses Luciferin 4-monooxygenase (Photinus pyralis) (UniProt P08659). Description: Biochemical firefly luciferase enzyme assay for NPC (AID 624030).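 Further: purified P. pyralis luciferase at 10 nM with luciferin and ATP substrate; 0% = DMSO and -100% = full luciferase inhibition by PTC124 control; nearly all actives have a fitted effect of over 70% in size.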 The settings on record: purified P. pyralis luciferase, luminescence, 5 min; series mostly up to 24.9 µM. The gist of the method: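 Purified P. pyralis luciferase at 10 nM in 50 mM Tris Acetate (final), luminescence read within 5 minutes of enzyme addition to compounds. Activity normalised to PTC124 versus DMSO; concentration-response curves classed by r2, magnitude and activity.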

The subject of a further assay is JCK. In words: qHTS profiling for inhibitors of Plasmodium falciparum proliferation (AID 504749). Further: nearly all actives have a fitted effect of over 60% in size. Further: potency means the concentration at half of the fitted maximal effect.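 On activity, negative = inhibition: 0% = DMSO vehicle and full inhibition = artemisinin control.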 To be noted: P. falciparum in erythrocytes, SYBR Green DNA, 72 h; series mostly up to 12.8 µM. The gist of the method:
as §1

The mark [6] stands for this setting: measured here: cell count channel max response.
The mark [7] stands for this setting: measured here: lipid channel max response.

Sequence of Luciferin 4-monooxygenase (Photinus pyralis) (P08659 whole entry, looked up): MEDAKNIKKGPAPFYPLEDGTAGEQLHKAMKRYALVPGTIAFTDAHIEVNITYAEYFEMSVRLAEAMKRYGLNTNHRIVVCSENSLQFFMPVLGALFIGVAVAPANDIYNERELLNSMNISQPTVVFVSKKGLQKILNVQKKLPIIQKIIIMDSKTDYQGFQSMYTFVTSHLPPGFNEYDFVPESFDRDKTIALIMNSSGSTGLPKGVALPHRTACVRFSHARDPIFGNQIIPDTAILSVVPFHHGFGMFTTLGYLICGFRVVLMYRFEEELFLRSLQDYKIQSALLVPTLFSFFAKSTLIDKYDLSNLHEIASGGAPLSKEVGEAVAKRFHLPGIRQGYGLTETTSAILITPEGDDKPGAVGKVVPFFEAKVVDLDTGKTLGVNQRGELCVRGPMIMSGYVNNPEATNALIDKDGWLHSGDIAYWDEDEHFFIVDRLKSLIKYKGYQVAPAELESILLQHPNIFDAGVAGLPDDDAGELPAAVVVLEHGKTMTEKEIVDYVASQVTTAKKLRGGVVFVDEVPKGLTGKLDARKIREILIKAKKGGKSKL
Sequence of Ubiquitin carboxyl-terminal hydrolase 1 (Homo sapiens) (O94782 whole entry, looked up): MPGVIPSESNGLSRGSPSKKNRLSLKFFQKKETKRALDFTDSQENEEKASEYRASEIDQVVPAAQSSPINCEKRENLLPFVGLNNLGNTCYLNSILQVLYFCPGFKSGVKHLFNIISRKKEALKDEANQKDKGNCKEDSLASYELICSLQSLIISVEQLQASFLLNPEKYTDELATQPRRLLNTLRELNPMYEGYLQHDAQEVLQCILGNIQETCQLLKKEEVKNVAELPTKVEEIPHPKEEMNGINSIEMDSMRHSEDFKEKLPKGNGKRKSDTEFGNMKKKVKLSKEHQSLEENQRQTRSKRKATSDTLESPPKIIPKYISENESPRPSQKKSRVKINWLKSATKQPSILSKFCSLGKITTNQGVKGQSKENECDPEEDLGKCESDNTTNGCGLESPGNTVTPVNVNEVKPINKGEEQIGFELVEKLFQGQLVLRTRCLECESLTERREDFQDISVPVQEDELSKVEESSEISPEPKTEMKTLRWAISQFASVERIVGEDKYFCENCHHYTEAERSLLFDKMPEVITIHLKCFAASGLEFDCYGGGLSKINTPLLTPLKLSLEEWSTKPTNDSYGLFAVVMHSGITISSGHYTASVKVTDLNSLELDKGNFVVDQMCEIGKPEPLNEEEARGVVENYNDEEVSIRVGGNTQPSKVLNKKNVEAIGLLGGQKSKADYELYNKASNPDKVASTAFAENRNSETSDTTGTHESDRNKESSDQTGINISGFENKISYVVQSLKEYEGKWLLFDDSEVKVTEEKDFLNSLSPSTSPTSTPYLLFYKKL

Regarding `COC1C=CO[C@@]2(C)Oc3c(C)c(O)c4c(O)c(c(C=NN5CCN(C)CC5)c(O)c4c3C2=O)NC(=O)/C(C)=C\C=CC(C)C(O)[C@@H](C)C(O)C(C)[C@H](OC(C)=O)C1C` (some centres not stated), the activity change, negative = inhibition in assay [1] is -0.247% (inactive). The figures for the max response in [1] (setting [6]) and in assay [1] (setting [7]) were 7.61% and 10.6%, respectively. In assay [2], the result was inactive. Further, the Potency in assay [3] (parasite line A) is 3.98 µM (active); in [3] (parasite line B) it was 3.98 µM (active); in the assay with 3D7, 2 µM (active); with C2A, 8.91 µM (active); with CP201 it was 5.36 µM (active); in the assay on CP211, 4.26 µM (active). The Potency in the assay with CP237 was 0.355 µM (active); with CP252, 3.16 µM (active); in the assay on CP262, 2.13 µM (active); in the assay with CP268, 4.78 µM (active); in the assay with CP305, 3.79 µM (active); in the assay with CP315, 4.78 µM (active). The Potency in the assay on CP329 is 3.38 µM (active); with HB3 it was 0.447 µM (active); in the assay with PAD, 0.282 µM (active); in the assay on PC49, 1.41 µM (active).

In the case of `CNC1CC(N)[C@H](O)[C@@H](O[C@@H]2OC(CO)C3OC4(OC(C(N)CO)C(O)C(O)C4O)O[C@@H]3[C@H]2O)C1O` (some centres not stated), the activity change, negative = inhibition in [1] is 3.46% (inactive). Moreover, the values for the max response in assay [1] (setting [6]) and in assay [1] (setting [7]) were 3.52% and 7.53%, respectively. The call in [2] was inactive. In addition, the Potency result (in [4]; in [5]; with 3D7; in the assay on C2A; in the assay with CP201; in the assay with CP211) was “inactive” throughout. Moreover, the Potency result in the assay on CP237, in the assay with CP252, in the assay on CP262, with CP268, with CP305 and in the assay on CP315 was “inactive” in each case. Moreover, the Potency entry with CP329, in the assay with HB3, with JCK, in the assay on PAD and with PC49 was “inactive” in each case. Further, the activity, negative = inhibition in [3] (parasite line A) is 1.25% (inactive); in [3] (parasite line B) it was -26.8% (inactive).

As to `CCOC(=O)C1=CC(OC(CC)CC)C(NC(C)=O)C(N)C1` (configuration not stated), the activity change, negative = inhibition in assay [1] is 11.6% (inactive). Also, the max response in [1] (setting [6]) was determined as 14.9%; in assay [1] (setting [7]), 27.8%. The compound was called inactive in assay [2]. Besides, the Potency entry (in assay [4]; in assay [5]; with 3D7; with C2A; in the assay with CP201; in the assay on CP211) was “inactive” each time. The Potency entry in the assay with CP237, in the assay with CP252, in the assay with CP262, in the assay with CP268, in the assay on CP305 and in the assay on CP315 was “inactive” each time. Besides, the Potency entry in the assay with CP329, in the assay with HB3, in the assay on JCK, with PAD and with PC49 was “inactive” throughout. Also, the activity, negative = inhibition in assay [3] (parasite line A) is 0.564% (inactive); in assay [3] (parasite line B), -0.576% (inactive).

Consider `CC[C@@]12CCCN3CCc4c(n(c5ccccc45)[C@](O)(C(=O)OC)C1)C32` (some centres not stated), for which the activity change, negative = inhibition in assay [1] is 6.08% (inactive). Besides, the max response in assay [1] (setting [6]) came to 25.6%; in assay [1] (setting [7]), 38.6%. Further, the call in [2] was inactive. Besides, the Potency entry (in assay [4]; in [5]; with 3D7; in the assay with C2A; in the assay with CP201; with CP211) was “inactive” throughout. In addition, the Potency result with CP237, in the assay with CP252, in the assay on CP262, with CP268, in the assay on CP305 and in the assay on CP315 was “inactive” in each case. Further, the Potency result in the assay with CP329, in the assay with HB3, in the assay with JCK, in the assay with PAD and in the assay on PC49 was “inactive” each time. Moreover, the activity, negative = inhibition in assay [3] (parasite line A) is 4.65% (inactive); in assay [3] (parasite line B) it was -5.85% (inactive).

For `CC1(C)OC2CO[C@]3(COS(N)(=O)=O)OC(C)(C)OC3C2O1` (some centres not stated), the activity change, negative = inhibition in assay [1] is -0.118% (inactive). In addition, the max response was found to be 7.1% in assay [1] (setting [6]) and 8.91% in assay [1] (setting [7]). In assay [2], the call was inactive. For the same compound, the Potency result (in assay [4]; in assay [5]; with 3D7; in the assay on C2A; in the assay on CP201; with CP211) was “inactive” throughout. Also, the Potency result in the assay on CP237, in the assay on CP252, in the assay on CP262, with CP268, in the assay with CP305 and with CP315 was “inactive” in each case. The Potency result in the assay on CP329, with HB3, with JCK, in the assay on PAD and with PC49 was “inactive” each time. Besides, the values for the activity, negative = inhibition in assay [3] (parasite line A) and in [3] (parasite line B) were 6.34% (inactive) and 12.5% (inactive), respectively.

Values taken from PubChem BioAssay (NCATS).
